# AHR activator = AHR activators, primary screen, cell-based, luminescence, luciferase reporter, human; activation, % at 5 µM; AHR-responsive luciferase reporter cells; Aryl hydrocarbon receptor (Homo sapiens), P35869; hit rate 2.5% among 320,000; in the data active means activation above about 47%;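 further: 0% = vehicle wells and 100% = reference agonist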
# HIF act = HIF pathway transcriptional activators, primary screen, cell-based, U2OS HRE-luciferase, luminescence | U2OS HRE-luciferase reporter; normalized: DMSO 0%, desferrioxamine 100% | activation, % at 7.5 µM (by protocol) | hit rate 0.32% among 300,000 | AID 1910, 2009;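 active means mean activation of at least 10% of the iron chelator positive control signal, with at least half of replicates also reaching 10%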
# PolyA inh = polyadenylation inhibitors in yeast reporter cells, primary screen, luminescence, S. cerevisiae; S. cerevisiae SKY197-pL101 polyadenylation reporter, beta-gal luminescence; efflux-impaired pdr1/pdr3 knockout yeast; score 100 = 6 SD above DMSO; AID 1875, 2009; activity score, % at 12 µM; hit rate 0.02% among 300,000;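 active means lowest replicate activity score at least 50, where 100 means six control SD above control mean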;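 further: yeast exposed to compound for 9 h at 30 °C; higher score means more reporter readthrough which indicates perturbed polyadenylation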
# Platelet DG rel = inhibitors of platelet dense granule secretion, primary screen, cell-based, MLPCN, human platelets; hit rate 0.22% among 300,000; AID 1663, 2009; human platelet-rich plasma, SFLLRN dense granule ATP release, luminescence; inhibition, %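 (compounds screened at 7.5 µM in platelet-rich plasma)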;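 active means mean replicate score, as percent of positive control, at or above 50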
# pCIP destab = p/CIP-EGFP fusion destabilizers, primary screen, fluorescence, F442A cells; hit rate 0.01% among 290,000; 16 h; AID 1984, 2009; decrease of EGFP signal, % at 10 µM; Q05BA5;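 active means EGFP signal decrease of at least 30% at 10 µM or well 3 SD below plate mean, unless failing retest; inactive means the rest, including hits failing retest or dose response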
# Starred values were filed as active, the others as inactive; . = no result shown. Most compounds without a hit are left out; they make up all but 2.8% or so of the library.
SMILES,AHR activator,HIF act,PolyA inh,Platelet DG rel,pCIP destab
CN1CCc2c(sc(/N=C/c3cccs3)c2C(N)=O)C1,70*,3,-1,14,-7
CCCCC(=O)Nc1nc(C)c(-c2csc(Nc3ccccc3OC)n2)s1,77*,1,-14,3,-8
Fc1ccc(NC(=S)N2CCN(c3ncccn3)CC2)cc1,0,0,22,-21,-18
Cc1noc(C)c1S(=O)(=O)N(C)C[C@H]1Oc2ccc(NS(=O)(=O)c3ccccc3)cc2C(=O)N([C@H](C)CO)C[C@@H]1C,0,.,.,.,.
COc1ccc(-c2noc(-c3ccccc3F)n2)cc1,48*,0,1,9,-13
COc1ccc(C(=O)N2CCN(C(=O)Cc3ccccc3)CC2)cc1,-2,0,-25,1,2
CC(C)(C)OC(=O)C[C@H]1C/C=C\C[C@H](CC(=O)NCCO)C(=O)N2CCC[C@@H]2COC1=O,0,.,.,.,.
Cc1cc(C)n2c(SC(C)C(=O)NC3(C#N)CCCCC3)nnc2n1 (stereo unspecified),0,.,.,.,.
O=C(NNc1nc2ccccc2s1)Nc1ccccc1,59*,0,-12,2,6
Cc1nc(NC(=O)c2ccco2)sc1-c1csc(Nc2ccc(Cl)cc2)n1,75*,-4,-5,2,-7
COC(=O)N/N=C/c1cn(Cc2ccc(F)cc2)c2ccccc12,26,0,-12,17,-18
O=C(CN1CCOCC1)Nc1nc2ccc(F)cc2s1,36,1,15,-5,-6
Cc1cnc(C(=O)OCC(=O)NC(C)c2ccccc2)cn1 (stereo unspecified),0,.,.,.,.
Cc1ccc2[nH]c(C(=O)N/N=C/c3ccccc3O)c(C)c2c1,2,169*,30,0,14
Oc1ccc(N=Nc2ccc3c(c2)OCCO3)c(O)c1,15,0,12,41,-10
Nc1nn(-c2ccccc2)c(N)c1N=Nc1ccccc1F,64*,1,-7,12,-7
O=C(Nc1nc(-c2ccccn2)cs1)c1cc(Cl)ccc1[N+](=O)[O-],16,36*,-6,-4,0
CS(=O)(=O)c1ccc(C(=O)Nc2ccc(N3CCCCC3)cc2)c(Cl)c1,-6,-1,-11,-8,3
Cn1c(NCc2ccccc2Cl)nc2ccccc21,77*,3,1,22,.
CC1CCCN(Cc2c(C(=O)N3CCc4ccccc4C3)nc3ccc(Cl)cn23)C1 (stereo unspecified),3,1,-13,10,6
O=C(Nc1cccc(Br)c1)c1ccc(OC2CSC2)cc1,15,5,-12,14,2
COC(=O)c1ccc(COc2cc(C)ccc2C)o1,0,5,-13,2,7
O=C(Nc1ccc2c(c1)OCO2)c1cccs1,88*,3,8,10,-14
COc1ccccc1NC(=O)NC1(C(=O)N2CCCCCC2)CCCCC1,2,0,3,53*,-11
C/C1=C\CCC2C(/C=C(\C)CC1)OC(=O)C2CN1CCCCC1 (stereo unspecified),1,1,0,8,3
SMILES,AHR activator,HIF act,PolyA inh,Platelet DG rel,pCIP destab
Cc1ccc2c(C(=O)CSc3ccccc3)c(C)[nH]c2c1,58*,2,-24,-2,2
Cc1cccc(Cn2nc(-n3cccc3)c3c(C)cc(C)nc32)c1,-1,0,-2,-2,3
NC(=O)CSc1cn(Cc2ccc(F)cc2)c2ccccc12,-3,0,1,59*,-54
COc1cc(/C=N/NC(N)=S)cc(Br)c1OCc1ccccc1F,54*,-1,-21,12,-14
COc1cc(/C=C2\CCn3c2nc2cc(C(=O)O)ccc2c3=O)ccc1OC(F)F,15,-4,-15,-5,-4
COc1cccc(-c2nc(-c3ccccc3)[nH]c(=O)c2C#N)c1,79*,0,-8,-2,-18
COc1ccc(CC(=O)Nc2c(C(=O)N3CCN(c4ccccc4OC)CC3)oc3ccccc23)cc1OC,8,4,1,-10,-10
N[C@@H](Cc1ccccc1)C(=O)N1CCC(C(=O)NCC(=O)NCC(=O)O)CC1,-1,0,-7,-2,-5
COC(=O)c1ccc(CSc2nnc(N)s2)cc1,1,0,6,75*,3
COc1ccccc1-n1c(SC(C)C(=O)NCC2CCCO2)nc2cc(Cl)ccc2c1=O (stereo unspecified),59*,1,-15,-6,.
